Measured values: the supplement of paper PMC9925115
Several values for one entry are separate records, joined by “and”; a condition that tells them apart may be missing. Equal entries are not always repeated.

Test system: FLX1 + dox-induced PRKAR1A G325D
Assay: difference in log2 fold change of viability vs plate median (dox-induced PRKAR1A G325D minus uninduced); higher = compound less effective when PKA is inhibited
Settings: concentration: not stated (2 or 5 uM); 5 days
Description: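 For each plate a log2 fold change vs the plate median was derived, and the values without dox were subtracted from those with dox, averaged over three biological replicates.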

SMILES	difference in log2 fold change of viability
CC(C)CCN1c2nc(Nc3cc(F)c(O)c(F)c3)ncc2N(C)C(=O)C1C (stereo not drawn)	-0.074
Cc1[nH]c(/C=C2\C(=O)Nc3ccc(S(=O)(=O)Cc4c(Cl)cccc4Cl)cc32)c(C)c1C(=O)N1CCC[C@@H]1CN1CCCC1	-0.266
C=CC(=O)Nc1cccc(Nc2nc(Nc3ccc(Oc4ccnc(C(=O)NC)c4)cc3)ncc2F)c1	-0.452
Oc1ccc(Nc2nc(-c3ccc(Cl)cc3)cs2)cc1	-0.56
CC(C)(C)c1nc(-c2cccc(NS(=O)(=O)c3c(F)cccc3F)c2F)c(-c2ccnc(N)n2)s1	0.264
Cc1cnc(-c2cnc(NCCNc3ccc(C#N)cn3)nc2-c2ccc(Cl)cc2Cl)[nH]1	-0.0854 and -0.119
O=C1NC(=O)C(=Cc2ccc(-c3ccc(F)cc3)o2)S1 (stereo in doubt)	-0.0657
COc1cc(Nc2ncc(F)c(Nc3ccc4c(n3)NC(=O)C(C)(C)O4)n2)cc(OC)c1OC [R406 (free base)]	-0.334
Clc1ccc(C2(c3ccc(-c4cn[nH]c4)cc3)CCNCC2)cc1	0.734
C[C@H](Nc1ncnc2nc[nH]c12)c1cc2cccc(Cl)c2c(=O)n1-c1ccccc1 [Duvelisib (IPI-145, INK1197)]	-0.0226
O=C(O)c1ccc(-c2c[nH]c3ncc(-c4ccccc4)cc23)cc1C1CCCC1	0.0725
CC(C)n1nc(-c2ccc3oc(N)nc3c2)c2c(N)ncnc21	-0.0452
Cc1cc([C@@H](C)Nc2ccccc2C(=O)O)c2nc(N3CCOCC3)cc(=O)n2c1	0.0369
COc1cc2c(Oc3ccc4[nH]c(C)cc4c3F)ncnc2cc1OCCCN1CCCC1 [Cediranib (AZD2171)]	0.58
O=C(c1ccc(/C=C/c2n[nH]c3ccccc23)cc1)N1CCNCC1	-0.0816
Cc1c(NC(=O)OC[C@@H]2COCCN2)cn2ncnc(Nc3ccc4c(cnn4Cc4cccc(F)c4)c3)c12	-0.034
NC1(Cc2ccc(Cl)cc2)CCN(c2ncnc3[nH]ccc23)CC1	0.655
CNC(=O)Nc1ccc(-c2nc(N3CC4CCC(C3)O4)c3cnn(C4CCC5(CC4)OCCO5)c3n2)cc1	1.48
CCc1cncnc1N1CCN(Cc2nc3ccc(C(F)(F)F)cc3[nH]2)CC1	-1.55

SMILES	difference in log2 fold change of viability
Cc1cc2c(F)c(Oc3ncnn4cc(OC[C@@H](C)O)c(C)c34)ccc2[nH]1	0.515
C[C@H]1[C@H](C)CC[C@]2(C(=O)O)CC[C@]3(C)C(=CC[C@@H]4[C@@]5(C)C[C@@H](O)[C@H](O)[C@@](C)(CO)[C@@H]5CC[C@]43C)[C@H]12 [Asiatic Acid]	-0.0847
COC(=O)Nc1ccc(-c2nc(N3CCOCC3)c3cnn(C4CCN(C(=O)OC)CC4)c3n2)cc1	0.71
CC(C)(C)c1cnc(CSc2cnc(NC(=O)C3CCNCC3)s2)o1	0.0393
CC(C)(C)c1ccc(S(=O)(=O)/C=C/C#N)cc1	0.145
CC(C)(C)c1cc(/C=C(\C#N)C(N)=S)cc(C(C)(C)C)c1O [Tyrphostin AG 879]	0.264
C=CC(=O)Nc1cccc(Oc2nc(Nc3ccc(N4CCN(C)CC4)cc3)ncc2Cl)c1	-0.131
CCOc1cc(C(=O)N2CCC(N3CCN(C)CC3)CC2)ccc1Nc1ncc2c(n1)N(C1CCCC1)c1ccccc1C(=O)N2C	0.00328
O=C(c1cccc(Cl)c1F)N1CCN(Cc2cccc(Nc3nccs3)n2)CC1	-0.738
COc1ccc(-c2cc3c(C)nc(N)nc3n([C@H]3CC[C@H](OCCO)CC3)c2=O)cn1	0.605
OCCn1cc(-c2ccc3c(c2)CC/C3=N\O)c(-c2ccncc2)n1	0.00993
C[C@@H](Oc1cc(-c2cnn(C3CCNCC3)c2)cnc1N)c1c(Cl)ccc(F)c1Cl	-0.703
Cc1ncc(-c2ccnc(Nc3ccc(S(C)(=O)=O)cc3)n2)n1C(C)C	0.632
CN(C)CCCn1cc(C2=C(c3c[nH]c4ccccc34)C(=O)NC2=O)c2ccccc21	-0.243
Cc1ccc(Nc2nccc(N(C)c3ccc4c(C)n(C)nc4c3)n2)cc1S(N)(=O)=O	-0.0987
C=CCc1ccc(O)c(-c2ccc(O)c(CC=C)c2)c1 [Honokiol]	-1.37
Cn1cnc(N)c2ncnc1-2 [3-Methyladenine (3-MA)]	0.548
CN1CCN(S(=O)(=O)c2ccc(-c3cnc(N)c(C(=O)Nc4cccnc4)n3)cc2)CC1	-0.529
CC1(COc2ccc3c(c2)ncn3-c2ccc3cccc(N4CCC(N)CC4)c3n2)COC1	-0.0241
